Data on 85 molecules can be found in PubChem BioAssay AID651821 (The Scripps Research Institute Molecular Screening Center, 2012).

Each structure is given as a SMILES string. The whole screen tested about 370,000 compounds, of which about 4,700 (1.3%) were called active.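 Rule for the calls: active = inhibition above the plate cutoff, the mean of all test compounds on that plate plus 3 SD (cut at about 35% in these data); inactive = the rest.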 The list comes from a sample in which actives are over-represented; it also holds similar structures and randomly drawn compounds.

The test can be described thus: small molecules binding CAG repeat RNA – biochemical, fluorescence, primary screen (AID 651821).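 Note: 0% = DMSO alone and 100% = 100 µM mitoxantrone as full dye displacement; higher means more dye released from RNA so lower well fluorescence.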 The note with it: r(CAG) RNA repeat, TO-PRO-1 dye displacement fluorescence; at 3 µM; active compounds read high.
Consider `CC(Oc1cccc(Cl)c1)C(=O)Nc1ccc(S(=O)(=O)Nc2ncccn2)cc1` (stereo not given), for which the inhibition was 8.9% (inactive). The result for `COC(=O)C1CN(CCc2ccccc2)CCS(=O)(=O)N1Cc1ccc(F)cc1` (stereo not given) reads 5.69% (inactive). The result for `COC(=O)C[C@@H]1CC[C@@H]2[C@@H](COc3ccc(NC(=O)Nc4ccc(F)c(F)c4)cc3C(=O)N2C)O1` reads 3.67% (inactive); that for `Cc1cc(C)c(C#N)c(SCc2[nH]nc3c2C(c2ccccc2)C(C#N)=C(N)O3)n1` (stereo not given), 38.2% (active); that for `O=C(Nc1ccc2c(c1)CCC2)c1cccc(S(=O)(=O)N2CCN(c3ccc(F)cc3)CC2)c1`, 13% (inactive). For `COC[C@@H]1CCCN1c1ccc2c(c1)O[C@H](C)CCN(C1CC1)S2(=O)=O`, the inhibition is 0.67% (inactive).

On to `Cc1ccc(-c2nn(-c3ccccc3)cc2/C=C2\SC(=S)N(CCCCCC(=O)O)C2=O)o1`, for which the inhibition is 48.8% (active). In the case of `CCOC(=O)c1c(NC(=O)CN2C(=O)NC3(CCC(C)CC3)C2=O)sc(C)c1CC` (stereo not given), the inhibition is -14% (inactive). Take `C=CCc1ccc(OCC(O)CN2CCN(Cc3ccccc3)CC2)c(OC)c1` (stereo not given): the inhibition is -8.04% (inactive). Take `CCc1nnc(NC(=O)C2CCCN2S(=O)(=O)c2ccccc2)s1` (stereo not given): the inhibition is -1.9% (inactive).

For the molecule `COC(=O)Cc1nnn2c1[C@H](C)[C@H](c1ccccc1[N+](=O)[O-])OCC2`, the inhibition was 2.71% (inactive). Consider `O=C(O)c1ccc(N/N=C/c2cn(-c3ccccc3)nc2-c2cccs2)cc1`, for which the inhibition is 70.5% (active). Regarding `COCc1nnc(NC(=O)CS(=O)(=O)Cc2ccccc2)s1`, the inhibition was 4.38% (inactive). In the case of `C[C@H]1CN([C@@H](C)CO)C(=O)CCCn2nncc2CO[C@@H]1CN(C)C(=O)Nc1ccc(N2CCN(C)CC2)cc1`, the inhibition is 4.52% (inactive).

Take `CC(=O)Nc1ccc(CN2CCC(Oc3ccc(C(=O)N4CCCC4)cc3)CC2)cc1`: the inhibition is -7.88% (inactive). The result for `CCCCCCN1CCS(=O)(=O)N(Cc2ccc(C(F)(F)F)cc2)C(C(=O)OC)C1` (stereo not given) reads 0.66% (inactive); that for `O=C(NCc1cccs1)C1CCCN(S(=O)(=O)c2ccc([N+](=O)[O-])cc2)C1` (stereo not given), 1.56% (inactive); that for `CCCNC(=O)C1(C)CCN1C(=O)Cc1ccc(-c2ccccc2)cc1` (stereo not given), 0.2% (inactive). Consider `COc1ccc(OCC(=O)Nc2nnc(-c3ccco3)s2)cc1`, for which the inhibition is 35.6% (active). With `C/C=C/C(=O)OCC(=O)Nc1ccc(F)cc1Cl`, the inhibition is 4.85% (inactive). The result for `COc1ccc(OCCCC(=O)Nc2nnc(C3CCCO3)s2)cc1` (stereo not given) reads -2.42% (inactive). `CCOC(=O)C[C@H]1c2ccc(C(F)(F)F)cc2S(=O)(=O)N1c1ccccc1`: the inhibition is 4.3% (inactive). Consider `COc1cccc(CNC(=O)[C@H]2CCCN2C(=O)[C@H]2CCCN2C(=O)c2cc(F)cc(F)c2)c1`, for which the inhibition is -1.44% (inactive). In the case of `O=C(Nc1c(-c2ccccc2)nc2c(Br)cc(Br)cn12)c1ccco1`, the inhibition is 7.88% (inactive).

Consider `CN1C(=O)C2CC(O)C(SC3CC4C(=O)N(C)C(=O)C4CC3O)CC2C1=O` (stereo not given), for which the inhibition is 1.65% (inactive).

With `O=C(C1CCCN1S(=O)(=O)c1ccccc1)N1CCc2ccccc2C1` (stereo not given), the inhibition was 0.6% (inactive). On to `CNC(=O)COc1ccc(S(=O)(=O)Nc2ccccc2)cc1`, for which the inhibition was 0.86% (inactive). Consider `CC(c1ccc(N)cc1)c1cn(C)c2ccccc12` (stereo not given), for which the inhibition was 7.15% (inactive).

Take `CCCCC(NC(=O)c1cccc(Br)c1)C(=O)O` (stereo not given): the inhibition was 0.46% (inactive). Turning to `COc1ccc(S(=O)(=O)NCC(c2ccc(C)cc2)N2CCN(C)CC2)cc1OC` (stereo not given), the inhibition was -10.5% (inactive). As to `CCOC(=O)c1cnc(SCC(=O)Nc2cccc(OC)c2)nc1N`, the inhibition was 1.08% (inactive). `Cc1cc(Br)cn2c(Cc3cccc(F)c3)c(-c3cccc(Br)c3)nc12`: the inhibition is 48.4% (active). Take `COc1ccc(CNC(=O)COC(=O)C(CCSC)N2C(=O)c3ccccc3C2=O)cc1` (stereo not given): the inhibition is 3.76% (inactive). The figure for `O=C(O)c1cccc(NC(=O)c2cc(-c3cccc(Cl)c3)nc3ccccc23)c1` is 49.4% (active). On to `O=C(NC1CCC1)c1ccc(C#CC2CC2)cn1`, for which the inhibition was 4.07% (inactive). As to `O=c1cc(CN2CCN(S(=O)(=O)/C=C/c3ccccc3)CC2)c2ccc(O)cc2o1`, the inhibition is 40% (active). Regarding `Cc1ccccc1OS(=O)(=O)c1cccc([N+](=O)[O-])c1`, the inhibition was 0.69% (inactive). `COc1cc(/C=C/C(=O)O)cc(S(=O)(=O)Nc2ccccc2SC)c1OC`: the inhibition is 8.56% (inactive). Take `CC[C@@H](CCC(=O)N(c1ccccc1)c1ccccc1)C1CC1`: the inhibition was 1.63% (inactive). For `NS(=O)(=O)c1ccc(NC2=CC(c3ccc(F)cc3)N(c3ccc(S(N)(=O)=O)cc3)C2=O)cc1` (stereo not given), the inhibition was 45.7% (active).

`COC(=O)[C@]12C[C@H](CC(=O)NCCCN3CCCC3=O)C(=O)N(CCc3ccc(OC)c(OC)c3)C1=C[C@H](COCc1ccccc1)O[C@@H]2C`: the inhibition is 3.23% (inactive). The figure for `O=C(CN1CCC(NC(=O)NCc2ccccc2)CC1)Nc1ccc2c(c1)OCCO2` is 0.82% (inactive); for `C=C(C)C#CC(Cc1ccccc1)N(CC1CC1)/C(N)=N/C(=O)OCc1ccccc1` (stereo not given) it is 0.56% (inactive). As for `O=C(CSc1nnc(-c2ccccn2)n1-c1ccc(Cl)cc1)Nc1ccccc1-c1ccccc1`, the inhibition is 8.25% (inactive). Turning to `COc1ccc(N2CCN(CCNS(=O)(=O)c3ccc([N+](=O)[O-])cc3)CC2)cc1`, the inhibition is 0.28% (inactive). As to `COC(=O)c1c(NC(=O)CN2C(=O)NC(CCc3ccccc3)C2=O)sc2c1CCCCC2` (stereo not given), the inhibition is 10% (inactive). On to `COc1ccc2c(C(C)c3ccc(N)cc3)cn(C)c2c1` (stereo not given), for which the inhibition was 5.87% (inactive). Consider `COC(=O)Nc1nc2ccc(C(=O)C3CC3)cc2[nH]1`, for which the inhibition is 4.25% (inactive). For `COc1cccc(NC(=O)N(C)C[C@@H]2OCc3cn(nn3)CCCC(=O)N([C@@H](C)CO)C[C@H]2C)c1`, the inhibition is 1.49% (inactive). For `CN1C(=O)C(Br)(Br)CC1c1cccnc1` (stereo not given), the inhibition was 1.36% (inactive).

Turning to `C[C@H](NC(=O)[C@@H]1Cc2ccccc2CN1C(=O)OC(C)(C)C)C(=O)NC1CCCC1`, the inhibition is -7.18% (inactive).

With `Cc1ccccc1NC(=O)C1CCN(c2ncccn2)CC1`, the inhibition was -0.95% (inactive).

Regarding `O=C(c1cc(-c2ccco2)nc2ccccc12)N(Cc1nnc(-c2ccc(Cl)cc2)o1)C1CC1`, the inhibition was 8.3% (inactive). Take `CN(C)[C@H]1CCN(c2cccc3c2S(=O)(=O)N2CC[C@H](C2)O3)C1`: the inhibition was 1.39% (inactive). In the case of `O=c1oc(-c2ccccc2NS(=O)(=O)c2ccc(Cl)cc2)nc2ccccc12`, the inhibition was 39.1% (active). `O=C(Nc1ccc(Br)cc1)OCCN1C(=O)CCC12CCC(c1ccccc1)CC2` (stereo not given): the inhibition is 5.9% (inactive).

Turning to `CSc1ccc(/C=N/N2CCN(Cc3ccccc3Cl)CC2)cc1`, the inhibition was -3.03% (inactive). Turning to `COc1ccc(CN2C/C(=C/c3ccccc3)N3C(=O)C[C@@H](c4ccccc4)N=C23)c(OC)c1`, the inhibition was 2.75% (inactive). In the case of `Cc1ccc(S(=O)(=O)N2[C@@H](c3ccc(Br)cc3)C(C(=O)O)=C[C@H]2CC2CCCC2)cc1`, the inhibition was 82.8% (active). Consider `CC(=O)Nc1ccc(S(=O)(=O)N(CCc2ccccc2)CC(=O)N/N=C/c2ccc(C(=O)O)cc2)cc1`, for which the inhibition was 40.4% (active). For `COc1ccc(N(CC(=O)Nc2ccc(C)cc2C)S(=O)(=O)c2ccccc2[N+](=O)[O-])c(OC)c1`, the inhibition is 7.1% (inactive). `CC(=O)Nc1nc2ncccn2c1-c1ccc(C(F)(F)F)cc1`: the inhibition was 0.83% (inactive). Take `C=CCN1C(C(=O)OC)CN(Cc2cn(Cc3ccccc3)nn2)CCS1(=O)=O` (stereo not given): the inhibition is 3.76% (inactive). On to `CCOc1cc(/C=C(/C#N)c2ccc(Cl)cc2)cc(Cl)c1OCC(=O)O`, for which the inhibition is 16.7% (inactive).

As for `Fc1cccc(Cc2c(-c3cccc(Cl)c3)nc3ccc(Br)cn23)c1`, the inhibition was 48.3% (active). Regarding `O=C(CSc1nnc(-c2ccccn2)n1-c1ccccc1)Nc1ccc2c(c1)OCO2`, the inhibition is 1.36% (inactive). For `O=C(O)c1ccc(NC(=O)c2cn(-c3ccccc3)nc2-c2ccc(Cl)cc2)cc1`, the inhibition is 80.9% (active). As for `COC(=O)C12C=C3CC(c4ccccc4)=C3C(=O)N1Cc1[nH]c3ccccc3c1C2` (stereo not given), the inhibition is 7.34% (inactive). For `COC(=O)[C@]12C[C@H](CC(=O)NCC34CC5CC(CC(C5)C3)C4)C(=O)N(Cc3ccc(Cl)cc3Cl)C1=C[C@H](COCc1ccccc1)O[C@@H]2C`, the inhibition is 10.5% (inactive). As for `C=CC[C@]12C[C@@]3(O[C@H](c4ccc(C(F)(F)F)cc4)N=C3C[C@H](c3ccc(OC)cc3)[C@H]1C)N(C1CCN(Cc3ccccc3)CC1)C2=O`, the inhibition is 5.05% (inactive). For `COC(=O)C1CN(Cc2cn(Cc3ccc(F)cc3)nn2)CCS(=O)(=O)N1Cc1ccc(Cl)cc1` (stereo not given), the inhibition is -1.1% (inactive).

With `CCOc1ccc(-n2c(O)c(/C=N/Nc3nnc(C)c(=O)[nH]3)c3ccccc3c2=O)cc1`, the inhibition was 47.2% (active). The result for `COc1ccc(C(=O)Nc2cccc(/C=C(/CCC(=O)O)c3nc4ccccc4s3)c2)cc1` reads 71.7% (active). `COc1cc2ccccc2cc1C(=O)Nc1ccc(S(=O)(=O)Nc2cc(C)on2)cc1`: the inhibition is 67.5% (active). The result for `Cc1ccc(NC(=O)C(c2ccccc2)N2CCN(C(=O)c3ccco3)CC2)cc1` (stereo not given) reads 4.43% (inactive); that for `COC(=O)[C@]12C[C@H](CC(=O)NCc3ccccc3)C(=O)N(CCc3ccc(OC)c(OC)c3)C1=C[C@H](C(C)(C)C)O[C@@H]2C`, -2.21% (inactive); that for `CCC(C(=O)Nc1ncccn1)(C(F)(F)F)C(F)(F)F`, -0.05% (inactive). The figure for `O=C(NCCOc1ccccc1F)Nc1ccc(Br)cc1` is 5.19% (inactive); for `Cc1ccc2nc(-c3ccc(CN4CCC(n5cc(-c6ccccc6)[nH]c5=O)CC4)cc3)c(-c3ccccc3)nc2c1` it is 9.33% (inactive); for `COc1ccccc1OCCn1c(SCC(N)=O)nc2ccccc21` it is 1.66% (inactive). For `Cc1cc2nc3c(=O)[nH]c(=O)nc-3n(C[C@H](O)[C@H](O)[C@H](O)CO)c2cc1C`, the inhibition was -477% (inactive). Consider `O=S(=O)(c1cccs1)N1CCCc2nc(-c3ccc(Br)cc3)ccc21`, for which the inhibition is 4.14% (inactive). On to `CC1CCN(C(=O)c2ncn3c2C(=O)N[C@@H](C)C3)CC1`, for which the inhibition was 1.9% (inactive).

Consider `COC(=O)c1cc2c(c3c4cc(F)ccc4n(S(=O)(=O)c4ccccc4)c13)C(=O)N(Cc1ccccc1OC)C2`, for which the inhibition was 16.2% (inactive). As for `COC(=O)c1cccc(Cn2ccc3ccc(-c4ccc5ccn(C(=O)C6CCCCC6)c5c4)cc32)c1`, the inhibition was 12.2% (inactive).
